Of roughly 7,900 targets only a part is listed; those with a hit were picked by preference. About 0.6% of all pairs of compound and target were hits. A number with no mark means an inactive call.
Experiments:
Assay in all cases: log2 fold change, soluble protein after heating vs DMSO (PISA); higher = thermal stabilisation; K562 cells, 10 uM, 30 min; active = over 0.2 and 3.5 SD of the protein, either way, in both replicates (recomputed)
saracatinib = compound: CN1CCN(CCOc2cc(OC3CCOCC3)c3c(Nc4c(Cl)ccc5c4OCO5)ncnc3c2)CC1 [saracatinib]
Method in brief: (§1)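 Aliquots of K562 cells (2×10^6 cells/mL) treated with 10 μM compound for 30 min were heated for 3 min over 48°C-58°C. After pooling and extraction in PBS with 0.5% NP-40 at 4°C, soluble protein from a 21,000xg, 90 min spin was quantified by TMTpro 16plex LC-MS/MS with channel sums equalised. Thermal stability is expressed against control samples, from duplicates, as a log2 fold change.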

sotrastaurin = compound: CN1CCN(c2nc(C3=C(c4c[nH]c5ccccc45)C(=O)NC3=O)c3ccccc3n2)CC1 [sotrastaurin]
Method in brief: as §1

alvocidib = compound: CN1CC[C@H](c2c(O)cc(O)c3c(=O)cc(-c4ccccc4Cl)oc23)[C@H](O)C1 [alvocidib]
Method in brief: as §1

Tubastatin A = compound: CN1CCc2c(c3ccccc3n2Cc2ccc(C(=O)NO)cc2)C1 [Tubastatin A]
Method in brief: as §1

[1] = compound: CNC(=O)C1=CC=CC=C1NC2=NC(=NC=C2Cl)NC3=C(C=C(C=C3)N4CCOCC4)OC
Method in brief: as §1

defactinib = compound: CNC(=O)c1ccc(Nc2ncc(C(F)(F)F)c(NCc3nccnc3N(C)S(C)(=O)=O)n2)cc1 [defactinib]
Method in brief: as §1

rucaparib = compound: CNCc1ccc(-c2[nH]c3cc(F)cc4c3c2CCNC4=O)cc1 [rucaparib]
Method in brief: as §1

[2] = compound: CNc1nc(-c2ccc3c(N)n[nH]c3c2)cc(N2C[C@@H](C(=O)NC3CCCCC3)CC[C@H]2C)n1
Method in brief: as §1

encorafenib = compound: COC(=O)N[C@@H](C)CNc1nccc(-c2cn(C(C)C)nc2-c2cc(Cl)cc(NS(C)(=O)=O)c2F)n1 [encorafenib]
Method in brief: as §1

[3] = compound: COC(=O)[C@H](CCSC)NC(=O)C1=C(C=C(C=C1)NC[C@H](CS)N)C2=CC=CC=C2
Method in brief: as §1

[4] = compound: COC1=CC=C(C=C1)CN2C=CC3=C2C=C(C=C3)C(=O)NO
Method in brief: as §1

filanesib = compound: CON(C)C(=O)N1N=C(c2cc(F)ccc2F)S[C@@]1(CCCN)c1ccccc1 [filanesib]
Method in brief: as §1

zotarolimus = compound: CO[C@H]1C[C@@H]2CC[C@@H](C)[C@@](O)(O2)C(=O)C(=O)N2CCCC[C@H]2C(=O)O[C@H]([C@H](C)C[C@@H]2CC[C@H](n3cnnn3)[C@H](OC)C2)CC(=O)[C@H](C)/C=C(\C)[C@@H](O)[C@@H](OC)C(=O)[C@H](C)C[C@H](C)/C=C/C=C/C=C/1C [zotarolimus]
Method in brief: as §1

idasanutlin = compound: COc1cc(C(=O)O)ccc1NC(=O)[C@@H]1N[C@@H](CC(C)(C)C)[C@](C#N)(c2ccc(Cl)cc2F)[C@H]1c1cccc(Cl)c1F [idasanutlin]
Method in brief: as §1

alisertib = compound: COc1cc(Nc2ncc3c(n2)-c2ccc(Cl)cc2C(c2c(F)cccc2OC)=NC3)ccc1C(=O)O [alisertib]
Method in brief: as §1

[5] = compound: COc1cc2nc(-c3cc(F)ccc3O)nc(N[C@@H]3CNC[C@H]3C(C)(C)O)c2cc1OC
Method in brief: as §1

gefitinib = compound: COc1cc2ncnc(Nc3ccc(F)c(Cl)c3)c2cc1OCCCN1CCOCC1 [gefitinib]
Method in brief: as §1

[6] = compound: COc1cccc2cc(-c3nc([C@H]4CC[C@H](C(=O)O)CC4)n4ncnc(N)c34)[nH]c12
Method in brief: as §1

lapatinib = compound: CS(=O)(=O)CCNCc1ccc(-c2ccc3ncnc(Nc4ccc(OCc5cccc(F)c5)c(Cl)c4)c3c2)o1 [lapatinib]
Method in brief: as §1

pictilisib = compound: CS(=O)(=O)N1CCN(Cc2cc3nc(-c4cccc5[nH]ncc45)nc(N4CCOCC4)c3s2)CC1 [pictilisib]
Method in brief: as §1

UniProt Q16850, sequence (Q16850 whole entry, looked up): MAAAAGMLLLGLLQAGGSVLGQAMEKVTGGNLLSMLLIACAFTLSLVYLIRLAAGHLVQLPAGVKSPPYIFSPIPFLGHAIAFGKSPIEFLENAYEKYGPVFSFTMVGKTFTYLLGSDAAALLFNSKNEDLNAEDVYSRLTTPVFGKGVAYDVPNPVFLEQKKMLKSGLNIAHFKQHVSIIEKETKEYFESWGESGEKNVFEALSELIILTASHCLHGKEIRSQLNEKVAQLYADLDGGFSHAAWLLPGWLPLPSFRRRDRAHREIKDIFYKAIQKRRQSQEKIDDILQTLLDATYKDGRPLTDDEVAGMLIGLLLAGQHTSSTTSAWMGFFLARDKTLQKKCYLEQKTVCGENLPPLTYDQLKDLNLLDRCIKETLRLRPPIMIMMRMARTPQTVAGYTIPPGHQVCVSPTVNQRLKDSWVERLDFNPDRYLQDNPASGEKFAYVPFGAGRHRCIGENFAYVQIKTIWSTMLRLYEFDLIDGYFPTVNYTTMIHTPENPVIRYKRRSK
UniProt Q9H2U1, sequence (Q9H2U1 whole entry, looked up): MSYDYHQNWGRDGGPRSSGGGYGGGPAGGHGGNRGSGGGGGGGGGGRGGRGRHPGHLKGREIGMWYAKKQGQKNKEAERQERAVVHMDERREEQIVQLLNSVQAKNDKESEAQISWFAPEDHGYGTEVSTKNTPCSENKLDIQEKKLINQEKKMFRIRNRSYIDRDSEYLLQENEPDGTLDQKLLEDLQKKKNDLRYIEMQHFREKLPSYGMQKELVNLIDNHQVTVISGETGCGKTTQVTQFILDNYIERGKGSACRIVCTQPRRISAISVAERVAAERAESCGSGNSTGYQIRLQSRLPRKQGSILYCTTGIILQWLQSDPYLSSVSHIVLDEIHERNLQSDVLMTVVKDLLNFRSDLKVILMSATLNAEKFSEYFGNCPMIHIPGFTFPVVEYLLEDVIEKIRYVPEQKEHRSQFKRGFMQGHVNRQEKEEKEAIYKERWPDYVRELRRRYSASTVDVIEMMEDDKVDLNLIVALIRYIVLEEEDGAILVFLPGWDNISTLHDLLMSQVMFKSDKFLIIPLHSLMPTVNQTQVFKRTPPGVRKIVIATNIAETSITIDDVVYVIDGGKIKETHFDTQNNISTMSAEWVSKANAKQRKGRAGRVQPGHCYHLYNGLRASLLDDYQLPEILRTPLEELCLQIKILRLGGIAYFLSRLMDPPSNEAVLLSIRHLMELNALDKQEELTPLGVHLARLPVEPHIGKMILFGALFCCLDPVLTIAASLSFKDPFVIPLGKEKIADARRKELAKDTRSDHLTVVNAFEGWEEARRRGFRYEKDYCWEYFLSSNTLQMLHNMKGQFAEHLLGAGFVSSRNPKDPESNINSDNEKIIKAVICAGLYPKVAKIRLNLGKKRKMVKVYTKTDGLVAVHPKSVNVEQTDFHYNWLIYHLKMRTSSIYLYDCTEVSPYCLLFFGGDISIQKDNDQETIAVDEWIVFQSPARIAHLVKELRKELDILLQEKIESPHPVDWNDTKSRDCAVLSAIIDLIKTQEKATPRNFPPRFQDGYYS
UniProt Q9GZT9, sequence (Q9GZT9 whole entry, looked up): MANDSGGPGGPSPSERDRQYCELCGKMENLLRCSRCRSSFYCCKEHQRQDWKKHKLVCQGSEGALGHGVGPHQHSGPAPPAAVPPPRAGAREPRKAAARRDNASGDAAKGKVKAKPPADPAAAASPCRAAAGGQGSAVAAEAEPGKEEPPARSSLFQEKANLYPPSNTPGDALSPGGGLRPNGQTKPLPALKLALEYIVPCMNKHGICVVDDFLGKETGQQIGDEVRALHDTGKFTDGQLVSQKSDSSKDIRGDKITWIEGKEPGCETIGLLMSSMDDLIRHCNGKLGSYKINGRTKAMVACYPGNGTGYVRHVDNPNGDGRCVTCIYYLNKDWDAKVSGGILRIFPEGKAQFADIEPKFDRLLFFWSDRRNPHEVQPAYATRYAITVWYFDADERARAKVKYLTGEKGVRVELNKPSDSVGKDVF
UniProt Q9UK59, sequence (Q9UK59 whole entry, looked up): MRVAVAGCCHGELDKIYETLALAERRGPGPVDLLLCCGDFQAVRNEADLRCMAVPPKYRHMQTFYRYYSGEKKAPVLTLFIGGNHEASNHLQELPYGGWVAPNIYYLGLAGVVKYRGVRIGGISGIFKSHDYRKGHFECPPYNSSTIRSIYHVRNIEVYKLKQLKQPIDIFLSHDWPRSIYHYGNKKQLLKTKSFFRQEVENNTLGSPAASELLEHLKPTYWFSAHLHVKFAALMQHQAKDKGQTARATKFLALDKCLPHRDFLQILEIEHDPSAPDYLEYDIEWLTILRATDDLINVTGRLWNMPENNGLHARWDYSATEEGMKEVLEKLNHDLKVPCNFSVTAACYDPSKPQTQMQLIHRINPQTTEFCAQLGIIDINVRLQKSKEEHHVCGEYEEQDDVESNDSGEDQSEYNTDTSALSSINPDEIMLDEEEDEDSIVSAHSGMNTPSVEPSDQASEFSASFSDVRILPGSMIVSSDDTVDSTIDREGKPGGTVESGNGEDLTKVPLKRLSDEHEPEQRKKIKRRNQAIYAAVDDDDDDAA
UniProt P39656, sequence (P39656 whole entry, looked up): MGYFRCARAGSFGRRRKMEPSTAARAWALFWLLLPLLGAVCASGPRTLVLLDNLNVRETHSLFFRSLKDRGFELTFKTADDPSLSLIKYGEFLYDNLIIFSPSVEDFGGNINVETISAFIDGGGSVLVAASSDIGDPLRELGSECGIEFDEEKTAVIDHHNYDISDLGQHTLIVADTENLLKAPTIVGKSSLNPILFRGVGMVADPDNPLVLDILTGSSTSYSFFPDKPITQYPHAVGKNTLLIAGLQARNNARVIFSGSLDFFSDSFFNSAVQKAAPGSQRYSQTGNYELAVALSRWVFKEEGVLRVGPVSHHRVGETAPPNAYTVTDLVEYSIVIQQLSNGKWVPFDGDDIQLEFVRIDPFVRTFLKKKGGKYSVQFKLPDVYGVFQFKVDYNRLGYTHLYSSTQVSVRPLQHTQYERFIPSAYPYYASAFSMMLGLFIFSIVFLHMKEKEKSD
UniProt Q96KP1, sequence (Q96KP1 whole entry, looked up): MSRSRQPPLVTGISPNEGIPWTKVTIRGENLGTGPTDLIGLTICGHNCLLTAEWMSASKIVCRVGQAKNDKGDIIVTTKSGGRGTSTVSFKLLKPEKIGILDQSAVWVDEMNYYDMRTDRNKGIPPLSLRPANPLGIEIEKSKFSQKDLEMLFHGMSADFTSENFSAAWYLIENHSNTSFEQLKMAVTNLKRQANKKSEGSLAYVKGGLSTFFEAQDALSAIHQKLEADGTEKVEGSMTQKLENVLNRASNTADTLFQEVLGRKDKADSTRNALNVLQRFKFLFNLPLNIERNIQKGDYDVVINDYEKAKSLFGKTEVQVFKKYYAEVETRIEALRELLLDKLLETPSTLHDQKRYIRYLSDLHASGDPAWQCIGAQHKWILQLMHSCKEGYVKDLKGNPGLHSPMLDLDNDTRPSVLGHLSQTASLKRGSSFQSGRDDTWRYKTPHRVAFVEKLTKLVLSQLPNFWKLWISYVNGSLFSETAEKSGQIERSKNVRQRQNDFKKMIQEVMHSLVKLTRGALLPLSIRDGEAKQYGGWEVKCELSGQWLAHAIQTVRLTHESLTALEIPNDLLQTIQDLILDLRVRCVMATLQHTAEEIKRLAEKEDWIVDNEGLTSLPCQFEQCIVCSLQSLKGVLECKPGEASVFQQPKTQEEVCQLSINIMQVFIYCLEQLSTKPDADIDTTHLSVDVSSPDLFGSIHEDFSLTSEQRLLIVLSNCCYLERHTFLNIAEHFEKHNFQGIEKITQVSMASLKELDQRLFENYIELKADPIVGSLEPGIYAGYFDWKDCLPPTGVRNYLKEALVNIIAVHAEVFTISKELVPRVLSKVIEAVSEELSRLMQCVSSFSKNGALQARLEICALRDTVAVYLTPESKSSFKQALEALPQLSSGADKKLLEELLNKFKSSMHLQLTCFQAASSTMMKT
UniProt P24534, sequence (P24534 whole entry, looked up): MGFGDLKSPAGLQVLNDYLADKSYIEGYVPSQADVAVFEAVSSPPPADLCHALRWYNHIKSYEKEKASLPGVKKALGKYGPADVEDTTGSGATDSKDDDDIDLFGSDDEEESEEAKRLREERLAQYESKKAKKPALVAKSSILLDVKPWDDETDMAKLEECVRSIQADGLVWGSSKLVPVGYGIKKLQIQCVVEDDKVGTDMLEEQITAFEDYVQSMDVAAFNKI

Row | Target | log2 fold change (saracatinib) | log2 fold change (sotrastaurin) | log2 fold change (alvocidib) | log2 fold change (Tubastatin A) | log2 fold change [1] | log2 fold change (defactinib) | log2 fold change (rucaparib) | log2 fold change [2] | log2 fold change (encorafenib) | log2 fold change [3] | log2 fold change [4] | log2 fold change (filanesib) | log2 fold change (zotarolimus) | log2 fold change (idasanutlin) | log2 fold change (alisertib) | log2 fold change [5] | log2 fold change (gefitinib) | log2 fold change [6] | log2 fold change (lapatinib) | log2 fold change (pictilisib)
1 | CYP51A1 (UniProt Q16850) | -0.072 | -0.029 | 0.027 | -0.024 | 0.065 | 0 | 0.162 | 0.212 | 0.029 | -0.135 | -0.035 | 0.217 | -0.11 | 0.099 | -0.025 | -0.005 | 0.009 | -0.105 | 0.401 (active) | -0.216
2 | DDOST (UniProt P39656) | -0.015 | -0.03 | 0.013 | 0.021 | 0.008 | 0.042 | -0.029 | -0.005 | 0.059 | -0.002 | -0.068 | -0.009 | 0.036 | 0.013 | -0.065 | 0.003 | -0.019 | 0.012 | 0.019 | -0.04
3 | EXOC2 (UniProt Q96KP1) | -0.058 | -0.214 | -0.01 | 0.044 | 0.064 | -0.096 | 0.136 | -0.004 | 0.126 | -0.085 | 0.015 | -0.009 | 0.021 | -0.02 | -0.011 | 0.096 | 0.107 | -0.106 | -0.037 | 0.059
4 | CTSB (UniProt P07858) | 0.05 | 0.064 | 0 | 0.002 | 0.052 | -0.014 | -0.073 | -0.009 | 0.013 | -0.008 | 0.044 | -0.16 | 0.044 | 0.032 | 0.007 | -0.006 | 0.024 | 0.03 | -0.016 | 0.043
5 | DBR1 (UniProt Q9UK59) | 0.048 | 0.019 | -0.002 | -0.012 | -0.033 | -0.012 | -0.007 | -0.004 | -0.012 | -0.011 | 0.051 | 0.036 | -0.003 | 0.015 | -0.018 | 0.017 | -0.049 | 0.054 | -0.021 | -0.064
6 | EGLN1 (UniProt Q9GZT9) | -0.01 | -0.074 | -0.003 | -0.296 (active) | 0.065 | -0.027 | 0.114 | 0.03 | 0.001 | 0.002 | -0.361 (active) | -0.07 | -0.022 | -0.004 | 0.018 | 0.018 | 0.022 | -0.074 | 0.01 | 0.009
7 | DHX36 (UniProt Q9H2U1) | -0.014 | 0.021 | 0.122 | 0.048 | -0.041 | 0.171 | 0.187 | 0.03 | 0.095 | 0.011 | 0.04 | 0.119 | 0.024 | 0.017 | 0.025 | 0.017 | -0.127 | 0.059 | 0.025 | -0.038
8 | EEF1B2 (UniProt P24534) | -0.091 | -0.061 | -0.009 | 0.017 | 0.06 | -0.064 | 0.041 | -0.013 | 0.07 | -0.046 | 0.033 | 0.031 | 0.035 | 0.007 | 0.023 | 0.03 | 0.024 | -0.061 | -0.029 | 0.014

Source: the supplement of paper PMC10849652
